Reference: PubChem BioAssay AID1159580 (chemical genetic matrix, 2015)
“And” between values parts separate entries of the source, which are not always exact repeats. Equal entries are not always repeated. Among all 5,500 compounds or so, about 2,000 (36%) were called active. Inconclusive results (about 18%) are left out. No stated cut-off is given here; in the data, active means normalized growth mostly below about 0.91 (no sharp cut-off); inconclusive means no clear call, values can overlap the other calls; inactive means mostly above about 0.92. This is one part of the list.

Test: chemical genetic growth profiling, strain panel (AID 1159580);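 further: tested at 20 µM; growth read once vehicle control cultures reached saturation at 30 °C; 1 = growth at the plate median or of vehicle wells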
Conditions: S. cerevisiae deletion strains, growth OD

CO[C@H]1CC(O[C@@H]2/C(C)=C/C[C@@H]3C[C@@H](C[C@]4(CC[C@H](C)[C@@H](C5CCCCC5)O4)O3)OC(=O)[C@@H]3C=C(C)/C(=N\O)[C@H]4OC/C(=C\C=C\[C@@H]2C)[C@]43O)O[C@@H](C)C1O (some centres undefined)
normalized growth (locus YAL013W, strain DEP1, stronger effect = lower value): 0.956 (inactive) | normalized growth (locus YAL021C, strain ccr4, stronger effect = lower value): 1.09 (inactive) | normalized growth (locus YAL026C, strain drs2, stronger effect = lower value): 1.02 (inactive) | normalized growth (locus YAL030W, strain snc1, stronger effect = lower value): 1.02 (inactive) | normalized growth (locus YBL061C, strain skt5, stronger effect = lower value): 0.989 (inactive) | normalized growth (locus YBR009C, strain hhf1, stronger effect = lower value): 1.03 (inactive) | normalized growth (locus YBR021W, strain FUR4, stronger effect = lower value): 0.952 (inactive) | normalized growth (locus YBR023C, strain chs3, stronger effect = lower value): 0.991 (inactive) | normalized growth (locus YBR171W, strain sec66, stronger effect = lower value): 0.988 (inactive) | normalized growth (locus YBR229C, strain ROT2, stronger effect = lower value): 0.992 (inactive) | normalized growth (locus YBR231C, strain swc5, stronger effect = lower value): 0.877 (active) | normalized growth (locus YBR279W, strain paf1, stronger effect = lower value): 1.01 (inactive) | normalized growth (locus YCL011C, strain gbp2, stronger effect = lower value): 1 (inactive) | normalized growth (locus YCL016C, strain dcc1, stronger effect = lower value): 1.01 (inactive) | normalized growth (locus YCL029C, strain bik1, stronger effect = lower value): 0.984 (inactive) | normalized growth (locus YCL061C, strain MRC1, stronger effect = lower value): 1.02 (inactive) | normalized growth (locus YCL069W, strain vba3, stronger effect = lower value): 1.02 (inactive) | normalized growth (locus YCR088W, strain abp1, stronger effect = lower value): 1.02 (inactive) | normalized growth (locus YDL005C, strain med2, stronger effect = lower value): 1.02 (inactive) | normalized growth (locus YDL035C, strain GPR1, stronger effect = lower value): 0.949 (inactive) | normalized growth (locus YDL040C, strain nat1, stronger effect = lower value): 1.02 (inactive) | normalized growth (locus YDL074C, strain BRE1, stronger effect = lower value): 0.979 (inactive) | normalized growth (locus YDL101C, strain DUN1, stronger effect = lower value): 0.979 (inactive) | normalized growth (locus YDL134C, strain PPH21, stronger effect = lower value): 0.96 (inactive) | normalized growth (locus YDL185W, strain tfp1, stronger effect = lower value): 0.0713 (active) | normalized growth (locus YDL192W, strain arf1, stronger effect = lower value): 0.989 (inactive) | normalized growth (locus YDR001C, strain nth1, stronger effect = lower value): 1.01 (inactive) | normalized growth (locus YDR069C, strain doa4, stronger effect = lower value): 1 (inactive) | normalized growth (locus YDR101C, strain arx1, stronger effect = lower value): 0.998 (inactive) | normalized growth (locus YDR137W, strain rgp1, stronger effect = lower value): 0.39 (active) | normalized growth (locus YDR150W, strain NUM1, stronger effect = lower value): 0.984 (inactive) | normalized growth (locus YDR159W, strain sac3, stronger effect = lower value): 0.756 (active) | normalized growth (locus YDR162C, strain NBP2, stronger effect = lower value): 0.928 (inactive) | normalized growth (locus YDR195W, strain ref2): 0.883 (inactive) | normalized growth (locus YDR297W, strain sur2, stronger effect = lower value): 1.02 (inactive) | normalized growth (locus YDR318W, strain mcm21, stronger effect = lower value): 0.992 (inactive) | normalized growth (locus YDR334W, strain swr1, stronger effect = lower value): 1.02 (inactive) | normalized growth (locus YDR335W, strain msn5, stronger effect = lower value): 0.982 (inactive) | normalized growth (locus YDR388W, stronger effect = lower value): 0.991 (inactive) | normalized growth (locus YDR392W, strain spt3, stronger effect = lower value): 0.979 (inactive) | normalized growth (locus YDR502C, strain sam2, stronger effect = lower value): 0.983 (inactive) | normalized growth (locus YEL003W, strain gim4, stronger effect = lower value): 1.01 (inactive) | normalized growth (locus YEL037C, strain rad23, stronger effect = lower value): 1.02 (inactive) | normalized growth (locus YEL061C, strain CIN8 (second series), stronger effect = lower value): 1.02 (inactive) | normalized growth (locus YEL061C, strain CIN8, stronger effect = lower value): 0.987 (inactive) | normalized growth (locus YER015W, strain faa2, stronger effect = lower value): 0.997 (inactive) | normalized growth (locus YER016W, strain bim1, stronger effect = lower value): 0.989 (inactive) | normalized growth (locus YER110C, stronger effect = lower value): 0.994 (inactive) | normalized growth (locus YER111C, strain swi4, stronger effect = lower value): 1.02 (inactive) | normalized growth (locus YER155C, strain BEM2 (second series), stronger effect = lower value): 1 (inactive) | normalized growth (locus YER155C, strain BEM2, stronger effect = lower value): 1.02 (inactive) | normalized growth (locus YER167W, strain BCK2, stronger effect = lower value): 0.994 (inactive) | normalized growth (locus YFR010W, strain ubp6, stronger effect = lower value): 1.02 (inactive) | normalized growth (locus YGL078C, strain dbp3, stronger effect = lower value): 0.975 (inactive) | normalized growth (locus YGL086W, strain mad1, stronger effect = lower value): 1.01 (inactive) | normalized growth (locus YGL167C, strain pmr1, stronger effect = lower value): 1.01 (inactive) | normalized growth (locus YGL173C, strain kem1, stronger effect = lower value): 1.02 (inactive) | normalized growth (locus YGL227W, strain vid30, stronger effect = lower value): 1.03 (inactive) | normalized growth (locus YGL240W, strain doc1, stronger effect = lower value): 1.1 (inactive) | normalized growth (locus YGL248W, strain PDE1, stronger effect = lower value): 1 (inactive) | normalized growth (locus YGL253W, strain hxk2, stronger effect = lower value): 1.01 (inactive) | normalized growth (locus YGR135W, strain pre9, stronger effect = lower value): 0.974 (inactive) | normalized growth (locus YGR252W, strain gcn5, stronger effect = lower value): 1.06 (inactive) | normalized growth (locus YHR013C, strain ard1, stronger effect = lower value): 0.861 (inactive) | normalized growth (locus YHR027C, strain rpn1, stronger effect = lower value): 0.994 (inactive) | normalized growth (locus YHR030C, strain SLT2, stronger effect = lower value): 0.993 (inactive) and 0.435 (active) | normalized growth (locus YHR079C, strain IRE1 (second series), stronger effect = lower value): 0.988 (inactive) | normalized growth (locus YHR079C, strain IRE1, stronger effect = lower value): 0.831 (active) | normalized growth (locus YHR094C, strain hxt1, stronger effect = lower value): 1 (inactive) | normalized growth (locus YHR129C, strain ARP1, stronger effect = lower value): 0.99 (inactive) | normalized growth (locus YHR142W, strain chs7, stronger effect = lower value): 1.01 (inactive) | normalized growth (locus YHR200W, strain rpn10, stronger effect = lower value): 0.988 (inactive) | normalized growth (locus YIL066C, strain RNR3, stronger effect = lower value): 0.984 (inactive) | normalized growth (locus YIL073C, strain SPO22, stronger effect = lower value): 0.801 (inactive) | normalized growth (locus YIL125W, strain kgd1, stronger effect = lower value): 0.992 (inactive) | normalized growth (locus YIR030C, strain dcg1, stronger effect = lower value): 1 (inactive) | normalized growth (locus YJL092W, strain hpr5, stronger effect = lower value): 1.02 (inactive) | normalized growth (locus YJL095W, strain BCK1 (second series), stronger effect = lower value): 1.02 (inactive) | normalized growth (locus YJL095W, strain BCK1, stronger effect = lower value): 0.882 (inactive) and 0.512 (active) | normalized growth (locus YJL115W, strain asf1, stronger effect = lower value): 1.04 (inactive) | normalized growth (locus YJL129C, strain trk1, stronger effect = lower value): 0.901 (inactive) | normalized growth (locus YJL134W, strain LCB3, stronger effect = lower value): 0.984 (inactive) | normalized growth (locus YJL154C, strain vps35, stronger effect = lower value): 1.02 (inactive) | normalized growth (locus YJL164C, strain tpk1, stronger effect = lower value): 1.01 (inactive) | normalized growth (locus YJL166W, strain qcr8, stronger effect = lower value): 1.02 (inactive) | normalized growth (locus YJL168C, strain set2, stronger effect = lower value): 0.997 (inactive) | normalized growth (locus YJL187C, strain SWE1 (second series), stronger effect = lower value): 0.99 (inactive) | normalized growth (locus YJL187C, strain SWE1, stronger effect = lower value): 1.01 (inactive) | normalized growth (locus YJR043C, strain POL32, stronger effect = lower value): 0.977 (inactive)
